# Screening results as filed in PubChem BioAssay.
# Pol iota inh: blocks human DNA polymerase iota activity; Pol iota fluorescent replication assay, 10 min; Potency, µM (highest dose often 115 µM), without a hit: at the top dose activity, negative = inhibition, usual class: inhibitors; hit rate 1% among 390,000
# Target sequence (Q9UNA4 whole entry, looked up): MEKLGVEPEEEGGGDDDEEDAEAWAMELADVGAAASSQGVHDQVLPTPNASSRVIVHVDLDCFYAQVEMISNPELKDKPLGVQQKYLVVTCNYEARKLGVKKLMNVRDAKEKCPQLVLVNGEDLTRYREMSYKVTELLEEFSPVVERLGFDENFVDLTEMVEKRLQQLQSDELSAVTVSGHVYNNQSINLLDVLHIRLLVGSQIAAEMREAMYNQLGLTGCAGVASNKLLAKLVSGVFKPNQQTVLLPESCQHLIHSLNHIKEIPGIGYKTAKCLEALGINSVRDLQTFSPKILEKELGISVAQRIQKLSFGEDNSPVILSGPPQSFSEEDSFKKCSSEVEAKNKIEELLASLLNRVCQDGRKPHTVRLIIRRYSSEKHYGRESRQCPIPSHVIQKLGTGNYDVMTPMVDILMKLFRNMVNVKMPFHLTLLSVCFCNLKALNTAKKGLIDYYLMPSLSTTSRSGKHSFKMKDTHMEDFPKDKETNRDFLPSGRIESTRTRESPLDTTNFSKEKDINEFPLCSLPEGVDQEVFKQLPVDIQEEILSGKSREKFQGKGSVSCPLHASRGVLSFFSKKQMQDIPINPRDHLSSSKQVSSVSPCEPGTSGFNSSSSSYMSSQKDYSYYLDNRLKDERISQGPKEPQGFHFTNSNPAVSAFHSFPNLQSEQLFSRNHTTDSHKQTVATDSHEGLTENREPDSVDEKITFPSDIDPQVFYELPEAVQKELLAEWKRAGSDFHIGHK
#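 Pol iota at 10 nM preincubated 15 min with compounds at room temperature; reaction started with fluorescent substrate, 50 nM final. Fluorescence read kinetically at 0 and 10 min; buffer-only wells as negative control.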
# FEN1 inh: blocks human flap endonuclease 1 | AID 588795 | Potency, µM (titrated, usually from 114 µM), without a hit: at the top dose activity change, negative = inhibition, usual class: inhibitors | Recombinant FEN1 flap cleavage, fluorescence, 15 min | hit rate 0.35% among 390,000 | P39748; also: % is scaled to controls: 0 for no effect and ±100 for the full control effect; nearly all actives have a fitted effect of over 65% in size
#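 Steps: FEN1 (10 nM) dispensed; compound added by pin tool; 15 min at room temperature; substrate added to 50 nM final; reads at 0 min and 15 min; data normalized and fitted (four-parameter Hill).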
# Pol eta inh-1: blocks human DNA polymerase eta activity. Q9Y253. AID 588591. hit rate 1.2% among 390,000. Potency, µM (titrated, usually from 114 µM), for the others: at the top dose activity change, negative = inhibition, most hits filed as inhibitors. recombinant Pol eta, fluorescent DNA replication assay; also: % is scaled to controls: 0 for no effect and ±100 for the full control effect
#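 Pol eta (10 nM) was preincubated with compounds for 15 min at room temperature, after which fluorescent replication substrate (50 nM final) was added to start the reaction. Fluorescence was read kinetically at 0 and 10 min.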
# Pol beta inh: blocks human DNA polymerase beta activity | P06746 | Pol beta primer extension/strand displacement, fluorescence kinetic | Potency, µM (top dose mostly 114 µM), without a hit: top-dose activity change, negative = inhibition, most hits filed as inhibitors | hit rate 1.3% among 340,000 | AID 485314; also: % is scaled to controls: 0 for no effect and ±100 for the full control effect
#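 Pol beta (10 nM) was preincubated with compound for 15 min at room temperature. The reaction was then started with 50 nM substrate and read immediately and after a further 10 min at room temperature.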
# Pol kappa inh-1: blocks human DNA polymerase kappa activity. AID 588579. Q9UBT6. Potency, µM (top dose mostly 107 µM), for the others: top-dose activity, negative = inhibition, hits mostly inhibitors. purified Pol kappa, fluorescent DNA synthesis assay, 10 min. hit rate 0.53% among 400,000; also: % is scaled to controls: 0 for no effect and ±100 for the full control effect
#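 Pol kappa 10 nM + cpd, 15 min RT; start w/ substrate 50 nM final; fluorescence kinetic read, 0 and 10 min. Neg ctrl: buffer, no enzyme.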
# WRN helicase inh: WRN helicase (human) inhibition | AID 651768 | Potency, µM (doses to about 114 µM), for inactives: at the top dose activity change, negative = inhibition, usual class: inhibitors | hit rate 0.46% among 360,000 | WRN helicase unwinding, fluorescent forked duplex, kinetic; also: % is scaled to controls: 0 for no effect and ±100 for the full control effect; nearly all actives have a fitted effect of over 55% in size
#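 Kinetic fluorescence helicase assay: unwinding of a quenched forked DNA duplex (100 nM final) with 2 mM ATP final raises red fluorescence (525/598 nm). Compounds sat 15 min at room temperature with 20 nM WRN beforehand.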
# TbPGK inh: validation of Trypanosoma brucei phosphoglycerate kinase inhibitors; hit rate 79% among 500; shares compounds with Pol kappa inh-1; TbPGK coupled GAPDH assay, Kinase-Glo luminescence; AID 686980; Potency, µM (highest dose often 57.5 µM), inactives show at the top dose activity change, negative = inhibition, hits mostly inhibitors; also: % is scaled to controls: 0 for no effect and ±100 for the full control effect; nearly all actives have a fitted effect of over 65% in size
# Pol iota confirm: Inhibitors of human DNA polymerase iota, confirmation. shares compounds with Pol kappa inh-1. hit rate 77% among 1,500. AID 720496. Pol iota primer extension, TAMRA/BHQ fluorescence. Potency, µM, most hits filed as inhibitors
# Pol kappa inh-2: confirmation of human DNA polymerase kappa inhibitors; shares compounds with Pol eta inh-1; purified Pol-kappa, fluorescent strand-displacement substrate; Potency, µM, usual class: inhibitors; hit rate 76% among 920; AID 720501
# Pol eta inh-2: confirmation of human DNA polymerase eta inhibitors | shares compounds with Pol eta inh-1 | Pol eta primer extension, TAMRA/BHQ fluorescence, 10 min | Potency, µM, hits mostly inhibitors | hit rate 64% among 2,600
# The depositor's hits bear a star; ? = inconclusive; / = no result shown; [ ] = dose if it differs, or a comment. Only some compounds are listed: those with a hit (about 2.4% of all), similar ones and a draw of the others. Calls follow the shape of the dose curve; as a rule, active = well fitted curve in the direction sought with a large enough effect; inconclusive = small, poorly fitted or top-dose-only effect, or another doubt; inactive = no such curve, though single readings can be large; an effect the other way counts as inactive or inconclusive. Potency is read from the fitted curve at half-maximal effect.
SMILES,Pol iota inh,FEN1 inh,Pol eta inh-1,Pol beta inh,Pol kappa inh-1,WRN helicase inh,Pol iota confirm,Pol eta inh-2,others
Cc1ccc(-c2cc(C(=O)N/N=C/c3ccc([N+](=O)[O-])o3)c3ccccc3n2)o1,?,5.4%,50.1µM*,-9.3%,?,-13.6%[11.6 µM],?,30.1*,
CCOc1ccccc1/C=C\c1nc(O)c([N+](=O)[O-])c(=O)[nH]1,-17.0%,0.5%,?,-9.8%,-15.8%,-22.5%[57.1 µM],/,/,
N#CCC(=O)Nc1ccc(C(=O)OCC(=O)N2CCN(C(=O)c3ccco3)CC2)cc1,44.7µM*,-21.2%,?,/,44.7µM*,?,?,?,
O=C1CCCC2=C1C(c1ccc(O)c(O)c1)c1c(ccc3ncccc13)N2 (stereo not drawn),?,?,25.1µM*,6.31µM*,?,-18.3%[11.6 µM],67*,?,
Cc1ccc2nc(-c3ccccc3)cn2c1,37.2%,-9.3%,-3.6%,8.4%,8.8%,-12.8%,/,/,TbPGK inh=11.6µM*
Clc1ccccc1Nc1nc2ccccc2o1,8.8%,2.3%,-4.9%,/,-12.6%,7.6%,/,/,
CCCCn1c(NS(=O)(=O)c2ccccc2)c(S(=O)(=O)c2ccc(C)cc2)c2nc3ccccc3nc21,7.94µM*,-18.9%,44.7µM*,0.7%,-11.1%,?,?,?,
O=C(CSc1ccsc1[N+](=O)[O-])Nc1cccc(F)c1,?,?,22.4µM*,7.08µM*,22.4µM*,?,67*,47.8*,
Cc1ccc(NC(=S)N2CCN(CCN3C(=O)c4cccc5cccc(c45)C3=O)CC2)cc1,11.7%,-1.7%,?,25.4%,-16.2%,3.0%,/,/,TbPGK inh=3.8%
CN1N/C(=C\c2ccccc2)N=C2C(=O)N(C)C(=O)N=C21,-98.0%,?,/,/,?,/,2.67*,5.36*,
COc1ncc2nc(-c3ccccc3)c(=O)n(C)c2n1,/,/,/,/,0.0%[60.1 µM],/,/,/,
Cc1nc2nc(NC(=O)c3ccc(C(C)(C)C)cc3)[nH]n2c(=O)c1Cc1ccccc1,2.2%,-7.7%,-1.0%,-0.8%,-19.1%,/,/,/,
COc1ccc(CCNC(=O)c2cc3c(=O)n(C)c4cc(Cl)ccc4c3s2)cc1OC,-7.8%,-2.4%,3.2%,56.2%,8.4%,/,/,/,
O=C(N/N=C/c1ccc(-c2ccccc2C(=O)O)o1)c1cccs1,20µM*,?,17.8µM*,14.1µM*,25.1µM*,?,?,60.1*,
O=c1[nH]c(=O)c2nc3c4ccccc4c4ccccc4c3nc2[nH]1,86.9%,?,28.2µM*,?,-25.0%,?,18.9*,/,Pol kappa inh-2=9.47*
COc1cc(/C=N\NC(=O)c2ccc(-c3ccccc3)cc2)ccc1OCC(N)=O,1.8%,4.6%,-10.9%,-10.9%,-2.5%,0.8%,/,/,
CC[C@H](C)[C@H](NC(=O)[C@H](CC(C)C)NC(=O)[C@H](CO)NC(=O)[C@H](CCC(=O)O)NC(=O)[C@H](CC(C)C)NC(=O)[C@H](Cc1ccc(O)cc1)NC(=O)[C@H](CCCCN)NC(=O)[C@H](CCCCN)NC(=O)[C@H](C)NC(=O)[C@H](CO)NC(=O)[C@H](CC(C)C)NC(=O)[C@H](CCC(N)=O)NC(=O)CNC(=O)[C@H](CC(C)C)NC(=O)[C@H](CC(C)C)NC(=O)[C@H](CCCNC(=N)N)NC(=O)[C@H](CO)NC(=O)[C@H](Cc1ccccc1)NC(=O)[C@H](CC(=O)O)NC(=O)[C@H](CO)NC(=O)[C@@H](NC(=O)[C@H](Cc1ccccc1)NC(=O)[C@@H](NC(=O)CNC(=O)[C@H](CC(=O)O)NC(=O)[C@H](C)NC(=O)[C@@H](N)Cc1cnc[nH]1)C(C)C)[C@@H](C)O)C(N)=O,/,/,/,/,17.9%[60.1 µM],/,/,/,
CCCCn1c(N)c(N(CCOC)C(=O)c2cc(-c3ccco3)nc3ccccc23)c(=O)[nH]c1=O,20µM*,-18.9%,11.2µM*,/,89.1µM*,?,?,?,
COC1=C(Br)C(=O)c2nc(C)ccc2C1=O,/,/,14.1µM*,/,/,50.1µM*,26.7*,30.1*,Pol kappa inh-2=18.9*
CCCC[N+](C)(C)CCC(=O)NC(C)(C)CS(=O)(=O)[O-],?,1.7%,12.6µM*,20µM*,-27.2%,-29.2%,/,75.7*,TbPGK inh=?
CCc1ccccc1Nc1nn2c(=O)c3ccc(C(=O)NCc4cccs4)cc3nc2s1,79.4µM*,-15.6%,?,8.91µM*,-0.1%[60.1 µM],/,?,/,Pol kappa inh-2=?
FC(F)(F)c1nnc2ccc(NCc3ccccc3)nn12,8.1%,1.8%,2.4%,1.2%,-17.6%,-1.1%,/,/,
COc1cc(CNC(=O)c2sc3ncccc3c2-n2cccc2)cc(OC)c1OC,21.2%,6.0%,-14.3%,-0.2%,-8.3%[60.1 µM],/,/,/,
C=CC(=O)N1C/C(=C/c2ccc(F)cc2)C(=O)/C(=C\c2ccc(F)cc2)C1,11.2µM*,-17.7%,10µM*,/,79.4µM*,39.8µM*,59.7*,75.7*,TbPGK inh=5.8µM*
O=C(O)c1cc(-c2ccc(/C=C3/SC(=S)N(Cc4ccccc4)C3=O)o2)ccc1Cl,12.6µM*,-15.2%,10µM*,15.8µM*,79.4µM*,?,75.2*,26.9*,
SMILES,Pol iota inh,FEN1 inh,Pol eta inh-1,Pol beta inh,Pol kappa inh-1,WRN helicase inh,Pol iota confirm,Pol eta inh-2,others
O=C1CSC(=S)N1c1cccnc1,?,-13.3%,1.6%,6.9%,-15.2%,-8.2%[57.1 µM],/,/,
Cc1ccn2c(=O)nc(SCC(=O)NCc3ccccc3Cl)nc2c1,56.2µM*,-7.0%,17.8µM*,/,-42.7%,?,67*,60.1*,Pol kappa inh-2=26.7*
COc1ccc(N2C(=O)c3ccccc3C2O)cc1 (stereo not drawn),-9.3%,7.1%,-13.2%,16.1%,-7.2%,15.3%,/,/,
O=C(O)CCCN1C(=O)/C(=C\c2ccc(-c3nc4ccccc4s3)o2)SC1=S,?,35.5µM*,15.8µM*,15.8µM*,?,-35.4%[11.6 µM],/,33.8*,TbPGK inh=?
Cc1c(Cl)cnc(NC(=O)COC(=O)c2ccc3c(c2)OCO3)c1Cl,72.3%,39.6%,?,5.2%,-4.3%,-25.5%,/,/,
COc1ccc(OC)c(-c2noc(N3CCN(c4cccc(C)c4C)CC3)n2)c1,-10.8%,10.6%,-17.7%,0.8%,-9.8%,/,/,/,
COc1ccc(C(=C2C(=O)Nc3ccccc32)c2ccc(OC)cc2)cc1,/,/,/,/,-2.0%[60.1 µM],/,/,/,
CC(=O)Nc1cccc(NC(=S)Nc2cccc(Cl)c2C)c1,?,12.5%,-3.4%,-2.1%,-14.2%,-4.0%,/,/,
COc1ccc(NC(=O)CC2C(=O)N(c3ccccc3)C(=O)N2CCc2sccc2C)cc1 (stereo not drawn),38.1%,-3.0%,-15.6%,15.4%,0.5%,/,/,/,
CCC(=O)Nc1ccc2nc3c(=O)[nH]c(=S)[nH]c3nc2c1,?,50.1µM*,17.8µM*,39.8µM*,44.7µM*,?,26.7*,30.1*,Pol kappa inh-2=16.8*
CCC(Sc1nc2ccsc2c(=O)n1Cc1ccc(C(=O)O)cc1)C(=O)Nc1cc(Cl)ccc1C (stereo not drawn),/,/,?,/,/,4.4%,67*,/,Pol kappa inh-2=67*
